The values below come from ChEMBL document CHEMBL3988442, “University of Dundee, Small-Polar-MMV Screening Library” (2021).

In all, about 48,000 compounds went through this assay and about 13,000 (27%) showed an effect of 50% or more. Some of the results follow.

The assay deals with Wolbachia pipientis. The assay can be described thus: Anti-Wolbachia Cell-Based Screen. The assay is classed as functional. The following applies: 5 µM. Details: scale not given: in the data most compounds retested in dose-response had high values.
For the compound `CNC(=O)C(C)NC(=O)c1ccc(Oc2cccnc2)cc1` (stereo unspecified), the “Percent Effect” value was -6.707%.

In the case of `CCn1ncc(NC(=O)c2cc(C3CC3)nc3c2c(C)nn3C)c1C`, the “Percent Effect” value stood at 0.1323%.

`COCCN(Cc1cccc(C#N)c1)Cc1nnsc1Cl`: the “Percent Effect” value worked out at 9.531%.

With `COc1ccccc1CNC(=O)Cn1ncc2c1c(C)nn2C`, the “Percent Effect” value is 14.16%.

In the case of `Cc1ccc(=O)n(CC2(O)CCN(Cc3cc(C)c(O)c(C)c3)CC2)n1.O=C(O)CC(O)(CC(=O)O)C(=O)O`, the “Percent Effect” value stood at -13.33%.

With `O=C(C1CCC1)N1CCn2c(COc3ncccn3)nnc2C1`, the “Percent Effect” value was -0.8888%.

Turning to `CCOCCCNC(=O)Cc1cccs1`, the “Percent Effect” value was 73.09%.

As for `O=C(Nc1cccc(OCc2ccc(F)cc2)c1)C1COCCO1` (stereo unspecified), the “Percent Effect” value was found to be -6.014%.

Consider `Cc1nnc(C2Cc3ccccc3CN2Cc2c(C)noc2C)o1` (stereo unspecified), for which the “Percent Effect” value is 100.9%.

Consider `COc1ccc(-c2cnc(CN3CCn4c(C)nnc4C3)o2)cc1`, for which the “Percent Effect” value was -11.18%.

With `Cc1nn(C)c(C)c1CN(C)C(C(=O)O)c1ccc(F)cc1F` (stereo unspecified), the “Percent Effect” value is 99.54%.

Turning to `CC1=Nc2c(c(O)nn2C2CCOCC2)C(c2cccnc2)S1` (stereo unspecified), the “Percent Effect” value worked out at 111.6%.

Regarding `CS(=O)(=O)CCC(=O)NC1(c2cccc(Br)c2)CC1`, the “Percent Effect” value worked out at -24.79%.

As to `Cc1cccc(S(=O)(=O)N2C[C@@H]3OCCN(C(C)C)[C@@H]3C2)c1`, the “Percent Effect” value was -15.31%.

For `CCc1ccc(S(=O)(=O)NCC2CCN(c3cnccn3)CC2)s1`, the “Percent Effect” value was 118.2%.

`CN(C)C(=O)N1CC2(CCN(CC3CC3)CC2)c2cc(F)ccc21.O=C(O)C(F)(F)F`: the “Percent Effect” value is -28.12%.

With `Cc1cc(NC(=O)C(C)Nc2cccc(COCc3ccco3)c2)on1` (stereo unspecified), the “Percent Effect” value came out at 82.63%.

For `CCc1cc(N2CCC(NCc3ccc(C)o3)CC2)ncn1`, the “Percent Effect” value came to 91.75%.

Consider `CCOc1cccc(COC(=O)c2cc(C)on2)n1`, for which the “Percent Effect” value stood at 106.6%.

With `COc1cccc(-c2cc(NCc3nccn3C)n(C)n2)c1`, the “Percent Effect” value is -16.42%.

For `CCNC(=O)[C@@H]1C[C@@H](NC(=O)Cc2ccccn2)CN1CCCSC`, the “Percent Effect” value is given as -3.005%.

`NC(=O)CN1CCC(NC2CCCCc3ccccc32)CC1` (stereo unspecified): the “Percent Effect” value was -5.758%.

For the compound `CCCc1cnc(C)nc1NC(C)Cc1cnccn1` (stereo unspecified), the “Percent Effect” value was -13.48%.

On to `CCc1ccc(NC(=O)N2C[C@H]3C[C@H](C(=O)NC4CCC4)[C@@H](C2)O3)cc1`, for which the “Percent Effect” value is 117.1%.

For the compound `Cc1nnc2n1CCN(C(=O)c1cc3cc(F)ccc3[nH]1)C2`, the “Percent Effect” value is on record as 87.27%.

Turning to `CC(CC(=O)N1CCC(c2nnc3n2CCC3)CC1)n1cccc1` (stereo unspecified), the “Percent Effect” value was -3.041%.

On to `O=C(OC1CCC1)c1ncccc1C(F)(F)F`, for which the “Percent Effect” value is given as -15.91%.

In the case of `Cc1cc(C(=O)N2CCC3(CC2)C(=O)NCCN3CC(C)C)c(C)o1`, the “Percent Effect” value is listed as 4.806%.

Consider `Cc1nc(NC(=O)OC(C)(C)C)sc1C(N)=O`, for which the “Percent Effect” value is reported as 1.161%.

Turning to `COc1ccc(OC)c(S(=O)(=O)NCC2(OC)CCSC2)c1` (stereo unspecified), the “Percent Effect” value was -19.77%.

Take `N#Cc1cnc(NC2CCN(C(=O)C3CC3)CC2)c(Cl)c1`: the “Percent Effect” value was found to be -2.67%.
